The text below walks through data of PubChem BioAssay (NCI).

Test systems include T-47D breast; BT-549 breast; MDA-MB-435 melanoma; SW-620 colon; MCF7 breast; HCC-2998 colon; KM12 colon; MDA-MB-468 breast; HCT-116 colon.
What all share (assay): NCI-60 one-dose screen, 48 h (100 = growth as untreated, 0 = no growth, -100 = all killed)
Settings in all cases: 10 µM

The panel holds about 83,000 compounds, 20% with a hit somewhere; the sample as a whole holds those more often.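 Note: values are percent growth. 100 is the growth of untreated cells, values between 100 and 0 indicate rising inhibition; between -100 and 0 indicates cell death.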 Values without a mark were called inactive. Calls of active or inactive are those of the source. The calls were made as follows: active = growth percent below 10; inactive = the rest.

On to `CO[C@@H]1CSSC1Cn1nc(-c2ccc(Oc3ccccc3)cc2)c2c(N)ncnc21` (stereo partly specified), for which the growth in the test on T-47D breast was 7.37% (active); with BT-549 breast it was 35.5%; with MDA-MB-435 melanoma, -72.1% (active); with SW-620 colon it was 29.1%; in the test with MCF7 breast, 16.5%; in the test on HCC-2998 colon it was 47.5%. Also, the values for the growth with KM12 colon and in the test on MDA-MB-468 breast were 38% and -12.9% (active), respectively.

As to `COc1ccc2[nH]c(=O)c(CSc3nccc(-c4ccc(Cl)cc4)n3)cc2c1`, the growth was -8.11% (active) in the test on T-47D breast; 30.6% with BT-549 breast; 55% in the test on MDA-MB-435 melanoma; 45.4% with SW-620 colon; 7.81% (active) with MCF7 breast; 48.3% in the test with HCC-2998 colon. Besides, the results for the growth in the test with KM12 colon and in the test with MDA-MB-468 breast were 31.7% and -28.5% (active), respectively.

In the case of `COc1ccc(CCN2C(=O)/C(=C/c3csc(C#N)n3)SC2=S)cc1`, the growth with T-47D breast was -5.27% (active); in the test on BT-549 breast, -44.6% (active); in the test with MDA-MB-435 melanoma, -23.6% (active); with SW-620 colon, -14.6% (active); in the test with MCF7 breast, -0.841% (active); in the test on KM12 colon it was -61.4% (active). Moreover, in the test on MDA-MB-468 breast, the growth was -67.2% (active).

For the compound `O=C1Nc2cc(-c3ccc(NC(=O)c4cccc([N+](=O)[O-])c4)cc3)ccc2/C1=C/c1ccc[nH]1`, the growth in the test with T-47D breast was 27.5%; with BT-549 breast it was 120%; in the test on MDA-MB-435 melanoma, 105%; in the test with SW-620 colon, 79.8%; in the test on MCF7 breast, 2.65% (active); with HCC-2998 colon it was 62.2%. The growth in the test on KM12 colon is 14.5%; in the test with MDA-MB-468 breast, -10.9% (active).

As for `CC(=C(c1ccc(OCCCN(C)C)cc1)c1ccc(OCCCN(C)C)cc1)c1ccccc1`, the growth with T-47D breast is -84.9% (active); in the test with BT-549 breast it was -69% (active); with MDA-MB-435 melanoma it was -98.1% (active); in the test on SW-620 colon, -44.9% (active); in the test with HCT-116 colon, -10.4% (active); in the test on HCC-2998 colon, -94.8% (active). Besides, the growth was -93% (active) with KM12 colon and -93.9% (active) with MDA-MB-468 breast.

Regarding `CC1=N/C(=C\c2ccc(N(C)C)cc2)C(=O)N1CCc1ccc(S(N)(=O)=O)cc1`, the growth is 83.2% with T-47D breast; 92.7% with BT-549 breast; 110% with MDA-MB-435 melanoma; 112% in the test on SW-620 colon; 91.8% with MCF7 breast; 97.5% in the test with HCC-2998 colon. Also, the growth is 104% in the test with KM12 colon and 110% with MDA-MB-468 breast.

On to `CN1C(=O)N(C)C2SC(N/N=C/C=C/c3ccccc3)=NC21` (stereo unspecified), for which the growth in the test with T-47D breast was 61.8%; in the test on BT-549 breast, 64.1%; with MDA-MB-435 melanoma, -19.6% (active); in the test with SW-620 colon, 63.9%; with MCF7 breast, 27.6%; in the test on HCC-2998 colon, 85.3%. Also, the growth in the test on KM12 colon is 58%; with MDA-MB-468 breast, -4.12% (active).

As to `COC(=O)C[C@](O)(CCCC(C)(C)O)C(=O)O[C@H]1C(OC)=C[C@@]23CCC(=O)N2CCc2cc4c(cc2[C@@H]13)OCO4`, the growth with T-47D breast is 89.8%; in the test on BT-549 breast it was 118%; with MDA-MB-435 melanoma, 104%; in the test on SW-620 colon, 91.9%; with MCF7 breast it was 87.3%; in the test on HCC-2998 colon it was 88%. The growth was 98.3% in the test on KM12 colon and 81.1% in the test on MDA-MB-468 breast.

For the compound `COc1ccc2[nH]c(=O)c(CSc3cccc(N)c3)cc2c1`, the growth is 37.5% in the test on T-47D breast; 75.1% in the test on BT-549 breast; 31.6% in the test on MDA-MB-435 melanoma; 25% in the test with SW-620 colon; 31% in the test with MCF7 breast; 44.6% in the test with HCC-2998 colon. The growth is 4.43% (active) in the test on KM12 colon and 34.7% in the test on MDA-MB-468 breast.

In the case of `CCCCCCCCCCCCCCCCCCCC(=O)NCCc1c[nH]c2ccc(OC(=O)NOCCOCCOCCOCCOCCOCCOCCOCCOCCOCCOCCOCCOCCOCCOCCOCCOCCOCCOCCOCCOCCOCCOC)cc12`, the growth in the test with T-47D breast is -8.69% (active); with BT-549 breast, -12.7% (active); with MDA-MB-435 melanoma it was 17.2%; with SW-620 colon, 26.6%; in the test with MCF7 breast, -12.3% (active); in the test on HCC-2998 colon, -2.45% (active). In addition, the growth with KM12 colon was 14.9%; in the test with MDA-MB-468 breast, -14.7% (active).

With `CN1CCN(c2ccc(Nc3nc(N4CCN(S(=O)(=O)c5ccc(F)cc5)CC4)c4sccc4n3)cc2)CC1`, the growth in the test on T-47D breast was -62.7% (active); in the test with BT-549 breast, 65.2%; in the test on MDA-MB-435 melanoma, -100% (active); in the test with SW-620 colon, -63.8% (active); with MCF7 breast, -77.6% (active); in the test with HCC-2998 colon, -90.7% (active). Further, the growth in the test on KM12 colon was -74.8% (active); in the test with MDA-MB-468 breast, -96.7% (active).

In the case of `O=C(CSc1ccc(-c2ccc(Cl)cc2)nn1)Nc1ccc(Cl)c(C(F)(F)F)c1`, the growth in the test with T-47D breast was 58.3%; with BT-549 breast, 74.6%; in the test with MDA-MB-435 melanoma, 0.967% (active); in the test with SW-620 colon, 36%; in the test on HCT-116 colon, 50.7%; in the test with HCC-2998 colon it was 69.5%. For the same compound, the growth with KM12 colon was 43.3%; in the test with MDA-MB-468 breast, 16.5%.

For `CCOc1ccc(/C=N/NC(=O)Cn2nc(Cc3ccccc3)c3onc(C)c3c2=O)cc1`, the growth is 44.9% in the test on T-47D breast; 6.06% (active) with BT-549 breast; 55.3% in the test on MDA-MB-435 melanoma; 43.3% with SW-620 colon; 28.3% in the test on MCF7 breast; 60.6% in the test on HCC-2998 colon. Besides, the growth in the test with KM12 colon is 66.4%; with MDA-MB-468 breast, -7.05% (active).

For `O=C(CSc1nnc(-c2c[nH]c3ccccc23)n1-c1ccccc1)Nc1ccc(C(=O)/C=C/c2ccc(Cl)cc2)cc1`, the growth in the test with T-47D breast was 40.3%; in the test on BT-549 breast it was 93.5%; in the test with MDA-MB-435 melanoma, 64.1%; in the test with SW-620 colon it was 90.4%; with MCF7 breast, 6.09% (active); in the test with HCC-2998 colon it was 78%. The growth in the test on KM12 colon was 64.5%; in the test with MDA-MB-468 breast it was 65.9%.
